Consider 22 compounds from PubChem BioAssay AID651818 (Broad Institute, 2012).

Entries with a potency or affinity are not part of this list. Records with an inconclusive call do not appear. The source made the active and inactive calls. Cut-off read from the data, not from the text of the source: inconclusive = activity change below about -55%; inactive = above that.

A short description of the assay: intracellular Trypanosoma cruzi inhibitors in host cells – cell-based, plate reader, cherry-pick samples, set 3, dose response (AID 651818). The settings on record: series mostly up to 10 µM; activity change, negative = inhibition: at the top concentration.
In the case of `COc1ccc(NC(=O)N(C)C[C@H]2Oc3c(NC(=O)C4CCOCC4)cccc3C(=O)N([C@H](C)CO)C[C@@H]2C)cc1`, the “activity change, negative = inhibition” value was -21.6% (inactive).
With `Cc1noc(C)c1NC(=O)Nc1cccc2c1O[C@@H](CN(C)C(=O)NC1CCCCC1)[C@@H](C)CN([C@@H](C)CO)C2=O` the figure was -25.2% (inactive); with `C[C@@H]1CN([C@@H](C)CO)C(=O)c2cccc(NC(=O)Nc3ccccc3)c2O[C@@H]1CN(C)S(=O)(=O)c1cn(C)cn1`, -19.1% (inactive); with `CC(C)NC(=O)Nc1cccc2c1O[C@H](CN(C)Cc1ccc3c(c1)OCO3)[C@@H](C)CN([C@H](C)CO)C2=O`, -45.6% (inactive).
For `C[C@@H]1CN([C@@H](C)CO)C(=O)c2cccc(N(C)C)c2O[C@H]1CN(C)Cc1ccc2c(c1)OCO2`, the “activity change, negative = inhibition” value was 26.4% (inactive).
With `CC(C)NC(=O)Nc1cccc2c1O[C@@H](CN(C)Cc1ccc(C(F)(F)F)cc1)[C@@H](C)CN([C@H](C)CO)C2=O` the figure was -18.5% (inactive).
As to `Cc1cc(C(=O)Nc2cccc3c2O[C@@H](CN(C)C(=O)Nc2ccccc2)[C@@H](C)CN([C@H](C)CO)C3=O)n(C)n1`, the “activity change, negative = inhibition” value is 4.05% (inactive).
Turning to `CNC[C@H]1Oc2c(NS(=O)(=O)c3cccs3)cccc2C(=O)N([C@@H](C)CO)C[C@@H]1C`, the “activity change, negative = inhibition” value was -3.22% (inactive).
Take `C[C@@H]1CN([C@H](C)CO)C(=O)c2cccc(NC(=O)c3ccncc3)c2O[C@@H]1CN(C)Cc1ccc(C(=O)O)cc1`: the “activity change, negative = inhibition” value is 18.1% (inactive).
`Cc1ccc(S(=O)(=O)Nc2cccc3c2O[C@H](CN(C)C(=O)NC(C)C)[C@@H](C)CN([C@H](C)CO)C3=O)cc1`: the “activity change, negative = inhibition” value is 11.7% (inactive).
In the case of `C[C@H](CO)N1C[C@H](C)[C@@H](CN(C)S(=O)(=O)c2ccc(F)cc2)Oc2c(NC(=O)C3CCOCC3)cccc2C1=O` it was 13.3% (inactive).
Regarding `C[C@@H]1CN([C@@H](C)CO)C(=O)c2cccc(NS(=O)(=O)c3cn(C)cn3)c2O[C@H]1CN(C)C(=O)Nc1ccc(F)cc1`, the “activity change, negative = inhibition” value was -8.2% (inactive).
In the case of `C[C@@H]1CN([C@@H](C)CO)C(=O)c2cccc(NC(=O)c3ccncc3)c2O[C@@H]1CN(C)C` it was -5.04% (inactive); in that of `C[C@H](CO)N1C[C@H](C)[C@H](CN(C)C(=O)Nc2ccccc2)Oc2c(NC(=O)Nc3ccc(C(F)(F)F)cc3)cccc2C1=O`, -8.83% [at 5 µM] (inactive); in that of `Cc1ccc(S(=O)(=O)N(C)C[C@H]2Oc3c(NC(=O)Nc4c(C)noc4C)cccc3C(=O)N([C@@H](C)CO)C[C@H]2C)cc1`, 4.2% (inactive).
With `C[C@H](CO)N1C[C@H](C)[C@H](CN(C)C(=O)NC2CCCCC2)Oc2c(NS(=O)(=O)c3ccc(F)cc3)cccc2C1=O` the figure was -54.3% (inactive); with `C[C@H](CO)N1C[C@H](C)[C@@H](CN(C)C(=O)Nc2ccc3c(c2)OCO3)Oc2c(NC(=O)C3CCOCC3)cccc2C1=O`, -14.1% (inactive); with `C[C@H](CO)N1C[C@H](C)[C@@H](CN(C)C(=O)Nc2ccc(C(F)(F)F)cc2)Oc2c(NS(=O)(=O)c3ccc(Cl)cc3)cccc2C1=O`, 11% (inactive).
In the case of `Cc1noc(C)c1S(=O)(=O)N(C)C[C@@H]1Oc2c(NS(=O)(=O)c3cn(C)cn3)cccc2C(=O)N([C@H](C)CO)C[C@@H]1C` it was -2.56% (inactive).
As for `Cc1noc(C)c1NC(=O)Nc1cccc2c1O[C@@H](CN(C)Cc1ccc(-c3ccccc3)cc1)[C@@H](C)CN([C@@H](C)CO)C2=O`, the “activity change, negative = inhibition” value was 25.3% (inactive).
With `C[C@H](CO)N1C[C@H](C)[C@@H](CN(C)S(=O)(=O)c2ccc(Cl)cc2)Oc2c(NC(=O)C3CC3)cccc2C1=O` the figure was 20.4% (inactive); with `C[C@H](CO)N1C[C@H](C)[C@@H](CN(C)S(=O)(=O)c2ccc(F)cc2)Oc2c(NC(=O)c3cnccn3)cccc2C1=O`, -3.76% (inactive).
